Among all 190,000 compounds or so, about 1,300 (0.68%) were called active. The list comes from a sample in which actives are over-represented; it also holds similar structures and randomly drawn compounds. A number with no mark means an inactive call. Rule as the data show it: active = inhibition above about 50%; inactive = the rest.

Mannose-6-phosphate isomerase (Homo sapiens), sequence (P34949 whole entry, looked up): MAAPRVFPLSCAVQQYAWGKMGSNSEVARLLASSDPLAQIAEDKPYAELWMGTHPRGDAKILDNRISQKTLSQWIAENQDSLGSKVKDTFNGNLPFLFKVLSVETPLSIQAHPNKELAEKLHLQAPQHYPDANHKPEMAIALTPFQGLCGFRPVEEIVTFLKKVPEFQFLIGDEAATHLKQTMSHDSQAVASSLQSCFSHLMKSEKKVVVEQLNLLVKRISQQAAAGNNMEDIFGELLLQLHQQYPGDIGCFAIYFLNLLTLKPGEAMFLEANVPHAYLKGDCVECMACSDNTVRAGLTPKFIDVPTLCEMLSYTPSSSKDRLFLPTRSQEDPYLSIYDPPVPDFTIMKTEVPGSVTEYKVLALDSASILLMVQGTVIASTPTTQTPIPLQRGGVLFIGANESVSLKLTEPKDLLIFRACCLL

This experiment addresses Mannose-6-phosphate isomerase (Homo sapiens) (UniProt P34949). Nature of the experiment: human PMI inhibitors, high substrate, primary screen, biochemical, fluorescence intensity, high mannose 6-phosphate (AID 1220). The note with it: recombinant PMI enzyme, coupled fluorescence intensity; at 20 µM; hits give high values.
On to `Cc1ccc(/C=C/C(=O)O)cc1S(=O)(=O)NCCCC(=O)O`, for which the inhibition (in general, the relative decrease from the control value, in per cent) is 0.6%.
`O=C(CCN1C(=O)C2C3C=CC(C3)C2C1=O)N1CCN(c2ccc([N+](=O)[O-])cc2)CC1` (configuration not stated): the inhibition was 21.6%.
For the molecule `CCC(=O)Nc1nc2nc(-c3ccccc3)cc(-c3ccccc3)n2n1`, the inhibition is 0.3%.
Then `Cc1ccc(O)c(NC(=S)NC(=O)/C=C/c2ccco2)c1`, with -3.9%; and `Cc1cc(=O)oc2cc(OCc3ccc(C(=O)N4CCN(c5ccccc5)CC4)cc3)ccc12`, with 10.2%; and `CCC(C)NC(=O)CNC(=S)N(Cc1ccccc1F)C1CCCCC1` (configuration not stated), with 6.1%.
`COc1ccc(NC(=O)CSc2nnc(-c3cccnc3)n2Cc2ccco2)c(OC)c1`: the inhibition was 8%.
Turning to `c1ccc(OCCN2CCN(Cc3nc(-c4ccc5c(c4)OCO5)no3)CC2)cc1`, the inhibition is -4.3%.
Then `CC(=O)Nc1ccc(NC(=O)CC2Nc3cccc4cccc(c34)NC2=O)cc1` (configuration not stated), with -5.1%; and `O=C(CC1Nc2cccc3cccc(c23)NC1=O)Nc1ccccc1` (configuration not stated), with 39%.
Then `O=C(CC1Nc2cccc3cccc(c23)NC1=O)Nc1ccc(F)cc1` (configuration not stated), with 54% (active); and `Brc1ccc(/C=N/c2nc3ccccc3n2CCN2CCOCC2)cc1`, with 9.4%.
Then `C=CCn1c(=NC(=O)c2ccc(S(=O)(=O)N3CCCc4ccccc43)cc2)sc2cc(S(N)(=O)=O)ccc21`, with 59.2% (active); and `C=CCn1c(=NC(=O)c2ccc(S(=O)(=O)N3CCc4ccccc4C3)cc2)sc2cc(S(N)(=O)=O)ccc21`, with 1.8%.
Take `C#CCn1c(=NC(=O)c2ccc(S(=O)(=O)N3CCCc4ccccc43)cc2)sc2cc(S(N)(=O)=O)ccc21`: the inhibition was 20.9%.
As for `N/C(=N\OC(=O)Oc1ccccc1)c1cccc([N+](=O)[O-])c1`, the figure is -8.6%.
Take `CCOC(=O)c1cc(NC(=O)Nc2ccccc2OC)c(C)nc1C`: the inhibition is 6%.
Then `CCCCCn1c(N)c(-c2nc3ccccc3o2)c2c([N+](=O)[O-])nn(C)c(=O)c21`, with -0.9%.
For `Cc1noc2ncnc(Oc3ccccc3Cl)c12`, the inhibition is 0%.
Then `COc1cccc(CN(C)C(=S)Nc2cccc(C)c2)c1`, with 0.1%; and `O=C(COc1cccc(Cl)c1)N/N=C\c1cc2ccccc2nc1Cl`, with -3.2%; and `Cc1ccccc1OCC(=O)N/N=C/c1cc2ccccc2nc1Cl`, with 9.1%.
Then `O=C(CNc1ccc2ccccc2c1)N/N=C/c1cc2ccccc2nc1Cl`, with 67.5% (active); and `Cc1ccc(NCC(=O)N/N=C/c2cc(O)ccc2[N+](=O)[O-])cc1`, with 57.6% (active); and `O=C(CN1CCOCC1)N/N=C/c1cc2ccccc2nc1Cl`, with 15.9%.
As for `O=C(CN1CCCCC1)N/N=C/c1cc2ccccc2nc1Cl`, the figure is -10.7%; as for `Cc1ccc(NCC(=O)N/N=C\c2ccc([N+](=O)[O-])o2)cc1`, -1.6%; as for `Cc1ccc(NCC(=O)N/N=C\c2cccc(O)c2)cc1`, 18.7%.
`Cc1ccc(NCC(=O)N/N=C/c2cc3ccccc3nc2Cl)cc1`: the inhibition is 57.6% (active).
Then `N#Cc1c(N2CCCCC2)nc(N2CCCCC2)c2c1CCN(Cc1ccccc1)C2`, with 8%; and `O=C(COC(=O)c1cc2c(s1)CCCC2)Nc1ccc(Cl)cn1`, with 4.6%; and `Cc1cccc(OCc2nnc(SCC(=O)Nc3ccc(C)c(C)c3)o2)c1`, with 17.5%.
Regarding `COc1cc(NC(=O)NS(=O)(=O)c2ccc(C)cc2)cc(OC)c1`, the inhibition was 41%.
On to `O=C1CCCC(O)=C1C1C2=C(CCCC2=O)Oc2ccccc21` (configuration not stated), for which the inhibition was 6.5%.
Then `N#Cc1c2c(c(NCc3ccco3)n3c1nc1ccccc13)CCC2`, with 50.2% (active); and `Cc1nccn1Cc1cccc2ccccc12`, with -0.7%.
As for `CCN1C(=O)c2cccc3c(S(=O)(=O)NCc4ccco4)ccc1c23`, the inhibition was 63% (active).
`O=C(Cc1c(Cl)cccc1Cl)NC1=NCCS1`: the inhibition was -5.2%.
As for `COc1cc(=O)n(C)c2cc(N(C)C)ccc12`, the figure is 6.9%; as for `CCN(CC)c1ccc(/C=N/N2CCN(Cc3ccc(C)cc3C)CC2)c(O)c1`, 39.8%.
As for `O=C1C=CC(=O)C(C2=C3C(=O)N(CCc4ccccc4)CC(=O)N3CCC2)=C1`, the figure is 50.6% (active).
Then `COc1cc(/C=C(\C#N)c2nc3ccccc3[nH]2)c([N+](=O)[O-])cc1OCc1ccccc1`, with 66.5% (active); and `Cc1ccc(C2=NN(CC(=O)NCc3cccs3)C(=O)CC2)cc1`, with 3.3%.
Consider `O=S(=O)(O/N=C1\CCCc2ccccc21)c1ccc(Cl)cc1`, for which the inhibition is -28.3%.
As for `COC(=O)COc1ccc(S(=O)(=O)NCc2cccnc2)cc1`, the figure is 4.3%; as for `COC(=O)/C(=C1/Oc2ccc(C)cc2S1)C(F)(F)F`, 1.2%.
Then `Cc1ccc(S(=O)(=O)/N=C2\C(=O)c3ccccc3C([O-])=C2n2cc[n+](CCC(C)C)c2)cc1`, with 50.4% (active); and `Oc1c(C(Nc2nccs2)c2ccc(C(F)(F)F)cc2)ccc2cccnc12` (configuration not stated), with 24.5%; and `COCCN(C(=O)CSc1nnc(-c2ccccc2F)n1C)c1c(N)n(Cc2ccccc2)c(=O)[nH]c1=O`, with -3.1%.
Then `Cn1cc(C2N3CC4(C)CN2CC(C)(C3)C4=O)c2ccccc21` (configuration not stated), with 4.5%; and `COCC(C)NC(C(=O)Nc1ccc(C)c(Cl)c1)c1ccccc1` (configuration not stated), with 1.8%; and `O=C(Nc1ccc2c(c1)OCCO2)c1cccc(S(=O)(=O)N2CCCCC2)c1`, with 18.2%.
As to `Cc1ccn(-c2cc(O)c(-n3ccc(C)n3)cc2O)n1`, the inhibition is 13.9%.
Turning to `CCc1ccc(NC(=S)N2CCCC(C(F)(F)F)C2)cc1` (configuration not stated), the inhibition was 13.4%.
As for `O=S(=O)(Nc1ccc(N2CCOCC2)cc1)c1ccc(Cl)s1`, the figure is -4.9%; as for `CC(=O)c1ccc(N2CCN(C(=O)Nc3ccc(C)cc3)CC2)cc1`, -1.7%.
As for `CCC(=O)Nc1ccc(NC(=S)NC(=O)Cc2ccccc2)cc1`, the inhibition was 6%.
As for `CCOc1cc(NC(=S)NCC2CCCO2)c(OCC)cc1NC(=O)CC(C)C` (configuration not stated), the figure is 15.4%; as for `CC/C(=N\Nc1ccccc1[N+](=O)[O-])c1ccc(O)cc1`, -0.4%.
As for `CCCCN(C)C1=CC2=CC(=C(C#N)C#N)CCC2CC1` (configuration not stated), the figure is 51.1% (active); as for `CCOC(=O)c1ccc(S(=O)(=O)N2CCN(S(=O)(=O)CC)CC2)cc1`, 4.2%.
As for `Cc1[nH]nc2ncc(C(=O)c3cc(F)ccc3O)cc12`, the figure is -5.1%.
Consider `c1ccc2c(NCCCN3CCOCC3)c3ccccc3nc2c1`, for which the inhibition is 8.7%.
Then `Cn1c(CSc2nc3ccccc3s2)nnc1SCC(=O)NCCCN1CCOCC1`, with -11.8%; and `CCOc1ccc(C(=O)N[C@H](C(=O)Nc2cccc(S(=O)(=O)N3CCCCC3)c2)C(C)C)cc1`, with 57.6% (active).
Then `Cc1cc(N)ccc1N1CCCC1`, with 25.9%; and `CCOc1cccc(N(C(=O)C2COc3ccccc3O2)C(C(=O)NC2CCCCC2)c2ccc(O)cc2)c1` (configuration not stated), with -4.1%.

The record behind these values is PubChem BioAssay AID1220 (Sanford-Burnham Center for Chemical Genomics, 2008).
